Screens from PubChem BioAssay.
AMA1 RON2 block: qHTS for Inhibitors of AMA1-RON; Towards Development of Antimalarial Drug Lead: Primary Screen. Plasmodium falciparum AMA1 (3D7) - RON2 peptide interaction. AlphaScreen AMA1-biotinylated RON2 peptide binding. Potency, µM (titrated, usually from 58.2 µM), for inactives: at the top dose activity change, negative = inhibition, hits mostly inhibitors. 360,000 tested, 0.2% active. AID 720542, 2013;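 note: 0% = vehicle wells and -100% = peptide control; nearly all actives have a fitted effect of over 45% in size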
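AMA1 (3D7) with his tag at 25 nM final met compounds first, then biotinylated RON2 peptide at 25 nM; detection used donor plus acceptor beads, 10 µg/mL apiece, read by AlphaScreen after 30 min at room temperature.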
VACV Venus inh: qHTS for Stage-Specific Inhibitors of Vaccinia Orthopoxvirus: Venus Reporter Primary qHTS | Vaccinia virus Venus reporter expression, fluorescence | Potency, µM (highest dose often 36.5 µM), for inactives: top-dose activity change, negative = inhibition, usual class: inhibitors | 330,000 tested, 0.46% active | AID 720580, 2013; calls by dose curve; tested in A549 cells; note: % is set by controls: 0 for no effect and ±100 for the full control effect; nearly all actives have a fitted effect of over 30% in size
Vaccinia mCherry: qHTS for Stage-Specific Inhibitors of Vaccinia Orthopoxvirus: mCherry Reporter Primary qHTS. Vaccinia virus mCherry reporter infection, fluorescence. Potency, µM (series often up to 36.5 µM), for inactives: at the highest dose activity change, negative = inhibition, most hits filed as inhibitors. 310,000 tested, 0.63% active. AID 720579, 2013; calls by dose curve; tested in A549 cells; note: % is set by controls: 0 for no effect and ±100 for the full control effect; nearly all actives have a fitted effect of over 35% in size
AmpC no deterg: qHTS Inhibitors of AmpC Beta-Lactamase (assay without detergent); P00811; AmpC nitrocefin hydrolysis, absorbance 480 nm, 0.0001% Triton; Potency, µM (titrated, usually from 57.1 µM), inactives show top-dose activity change, negative = inhibition, hits mostly inhibitors; 330,000 tested, 0.52% active; AID 485341, 2010;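 note: plate controls were no compound for no effect and no enzyme for full effect; nearly all actives have a fitted effect of over 20% in size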
Target sequence (P00811 whole entry, looked up): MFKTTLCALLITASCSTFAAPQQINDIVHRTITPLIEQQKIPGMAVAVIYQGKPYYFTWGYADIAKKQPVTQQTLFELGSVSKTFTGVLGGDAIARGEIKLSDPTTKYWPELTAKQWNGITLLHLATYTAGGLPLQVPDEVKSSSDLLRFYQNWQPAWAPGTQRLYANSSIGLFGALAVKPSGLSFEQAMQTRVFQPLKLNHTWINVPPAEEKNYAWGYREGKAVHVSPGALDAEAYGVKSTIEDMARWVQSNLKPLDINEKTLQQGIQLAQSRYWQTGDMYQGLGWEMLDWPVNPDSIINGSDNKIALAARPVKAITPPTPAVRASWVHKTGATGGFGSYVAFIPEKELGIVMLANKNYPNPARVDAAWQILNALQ
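AmpC (5.3 nM in the dispensed reagent) in 20 mM phosphate pH 7.0 with 0.01% (detergent screen) or 0.0001% Triton X-100 was preincubated with compounds for 15 min at room temperature. Nitrocefin was then added from an 800 uM solution, and hydrolysis was followed at 480 nm.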
AmpC inh detg: qHTS Inhibitors of AmpC Beta-Lactamase (assay with detergent); Potency, µM (top dose mostly 114 µM), without a hit: at the top dose activity change, negative = inhibition, actives largely listed as inhibitors; AmpC hydrolysis of nitrocefin, absorbance 480 nm, 0.01% Triton; P00811; 370,000 tested, 0.041% active; AID 485294, 2010;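 note: 0% = no-compound wells and -100% = no-enzyme wells; nearly all actives have a fitted effect of over 25% in size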
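AmpC (5.3 nM in the dispensed reagent) in 20 mM phosphate pH 7.0 with 0.01% (detergent screen) or 0.0001% Triton X-100 was preincubated with compounds for 15 min at room temperature. Nitrocefin was then added from an 800 uM solution, and hydrolysis was followed at 480 nm.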
SARS PLpro yeast: qHTS of Yeast-based Assay for SARS-CoV PLP | S. cerevisiae expressing SARS-CoV PLpro, growth rescue | 330,000 tested, 0.19% active | AID 485353, 2010 | Potency, µM (titrated, usually from 32.9 µM), for inactives: at the top dose activity, positive = growth rescue, usual class: activators; calls by dose curve; note: 0% is about no effect; nearly all actives have a fitted effect of over 55% in size
An asterisk follows results filed as active; i = inactive; ? = inconclusive; . = no result given; [ ] = another dose, or the depositor's remark. Sampled rows, rich in hits. Any-hit rate of the full collection: about 1.3%. Unless noted, calls come from the whole dose curve; as a rule, active = well fitted curve in the direction sought with a large enough effect; inconclusive = small, poorly fitted or top-dose-only effect, or another doubt; inactive = no such curve, though single readings can be large; an effect the other way counts as inactive or inconclusive. Potency is the fitted concentration of half-maximal effect.

SMILES | AMA1 RON2 block | VACV Venus inh | Vaccinia mCherry | AmpC no deterg | AmpC inh detg | SARS PLpro yeast
CSCCC(NC(=O)c1cccc([N+](=O)[O-])c1)c1nc2ccccc2[nH]1 (stereo not given) | 9% | 8% | -27% | 20µM* | -3% | -8%
COC(=O)c1sccc1NC(=O)Nc1ccc(Cl)c(Cl)c1 | 4% | -20% | . | 0.16µM* | 3% | -12%
COC1=C(C)C(=O)C2=C(C1=O)C(CO)N1C(C#N)C3CC4C(C1C2N1CCOC41)N3C (stereo not given) | 30% | ? | ? | . | . | .
Cc1noc2ncnc(Oc3ccccc3)c12 | 2% | -16% | . | -6% | 1% | 2%
Cn1cccc1/C=C1\CCc2ccccc2C1=O | 14µM* | -12% | ? | -25% | ? | -19%
Cc1ccc2c(C)c(C(=O)N(Cc3ccc(N(C)C)cc3)C3CCS(=O)(=O)C3)oc2c1 (stereo not given) | 18µM* | -21% | -26% | 93% | -13% | -13%
Cn1c(/C(C#N)=C/c2ccc(C(F)(F)F)cc2)nc2ccccc21 | . | -10% | 3% | . | 3% | .
CCOc1ccc2[nH]c3c(N4CCN(C(=O)c5ccco5)CC4)ncnc3c2c1 | -4% | -24% | 13µM* | -11% | 7% | 0%
O=C(NCc1cccnc1)/C(=C\c1ccc(-c2cccc(Cl)c2)o1)S(=O)(=O)c1ccccc1 | -12% | 10µM* | 11µM* | 2% | 5% | ?
COC(=O)c1c(NC(=O)COC(=O)c2ccc(NC(=O)CC#N)cc2)sc2c1CCCCC2 | 6% | -7% | -11% | 32µM* | 2% | 0%
Cc1cc(C)c2nc(NC(=O)c3ccc([N+](=O)[O-])o3)sc2c1 | -2% | ? | 10µM* | -24% | ? | -1%
Nc1nc(-c2ccccc2)c(-c2ccc([N+](=O)[O-])cc2)s1 | -2% | ? | 22µM* | -26% | 4% | -22%
CCN(CC)c1ccc(NC(=O)CN(C)Cc2cccs2)cc1 | 13µM* | -13% | ? | 14% | -4% | 0%
Cc1cc(C(=O)CSc2nnnn2-c2ccc(O)cc2)c(C)n1Cc1ccc2c(c1)OCO2 | -22% | . | . | 2.2µM* | -8% | 3%
CC(Nc1nc(-c2ccc(F)cc2)cs1)c1nc2cc(Cl)c(Cl)cc2n1CCCO (stereo not given) | 12% | ? | 10µM* | . | . | .
CC(C)NC(=O)CN1CCN(C(=O)CCl)CC1 | 11% | 10µM* | 13µM* | -25% | -7% | -2%
Cn1cnc([N+](=O)[O-])c1Sc1nc(N)nc2c1ncn2C1OC(CO)C(O)C1O (stereo not given) | 10% | ? | ? | . | . | .
Cc1ccccc1C(=O)NC(C)C(c1cccs1)N1CCOCC1 (stereo not given) | -2% | 4% | -17% | 2.8µM* | ? | 6%
O=C(NCc1ccccc1Br)c1cnc2sc(N3CCCCCC3)nn2c1=O | . | -7% | -16% | . | 11% | .
COc1ccccc1Nc1nnc(SCC(=O)Nc2nc(-c3ccc(F)cc3)cs2)s1 | 39% | ? | i | 16µM* | 0% | 0%
C/C(Cl)=C\Cn1c(O)c(N=NC(N)=S)c2ccccc21 | 70% | ? | 0.32µM* | -43% | -3% | 0%
CCCCCc1ccc(OCCC[n+]2ccccc2)c(CCCCC)c1 | -1% | 10µM* | 10µM* | 154% | -7% | -4%
COc1ccc(-c2cnc(SCC(=O)Nc3ccc4c(c3)OCO4)n2Cc2ccco2)cc1 | 14µM* | -14% | -24% | -42% | -3% | 2%
Nc1nc(-c2ccccc2)c(-c2ccccc2)s1 | -5% | -8% | -11% | -31% | ? | -12%
COCc1ccc(O)c2ncccc12 | 25µM* | ? | . | -1% | 1% | -35%
SMILES | AMA1 RON2 block | VACV Venus inh | Vaccinia mCherry | AmpC no deterg | AmpC inh detg | SARS PLpro yeast
CCn1c(=NC(=O)c2ccco2)sc2cccc(F)c21 | -8% | -18% | 9% | 3.5µM* | ? | -11%
Cc1ccc(N(C(=O)CNC(=O)c2ccco2)C(C(=O)NC2CCCCC2)c2cccnc2)cc1C (stereo not given) | 6% | 1% | -8% | 69% | -12% | -2%
CC(C)(C)OC(=O)C(Cc1ccc(OC(C)(C)C)cc1)NC(=O)CNC(=O)OCc1ccccc1 (stereo not given) | -22% | ? | 11µM* | 106% | ? | 12%
Clc1ccccc1CN1CCN(/N=C/C=C\c2ccco2)CC1 | 10µM* | 3% | -2% | -5% | 0% | 1%
COC(=O)c1ccccc1-c1cc(C)cc2c1OC(CNC(=O)c1cc(C)on1)C2 (stereo not given) | . | 9% | -17% | . | . | .
COc1ccc(Cn2c(-c3ccc(OC)cc3)n[nH]c2=S)cc1 | 92% | -4% | -1% | -22% | 6% | 7%
CCOc1cc(CNc2ccc(N3CCOCC3)cc2)cc(Br)c1OCC | 14µM* | -12% | -16% | 146% | -13% | -6%
COc1cccc2cc(C(C)=O)c(=O)oc12 | -4% | . | . | -11% | ? | -2%
C=CCn1c(SCC(=O)Nc2ccc(OC)cc2)nc2c([nH]c3ccccc32)c1=O | 8% | -1% | -2% | -54% | -14% | -4%
